Source: ChEMBL document CHEMBL3988442, “University of Dundee, Small-Polar-MMV Screening Library” (2021)
For part of these data: Results with a measured potency or affinity are listed apart.

Tests used:
Set-up in all cases: scale not given: direction of the effect not stated beside the values
[1] = target: Protein translocase subunit SecA (Escherichia coli (strain K12)) (UniProt P10408); assay: Assay to Identify E. coli SecA ATPase Inhibitors; assay type: functional; details: 30 µM
[2] = target: T1, Ubiquitin-activating enzyme e1, putative (Leishmania donovani (strain BPK282A1)) (UniProt E9BSI1); assay: Leishmania donovani Ubiquitin Activating Enzyme (LdE1); assay type: functional; details: 30 µM
T1 sequence (whole entry): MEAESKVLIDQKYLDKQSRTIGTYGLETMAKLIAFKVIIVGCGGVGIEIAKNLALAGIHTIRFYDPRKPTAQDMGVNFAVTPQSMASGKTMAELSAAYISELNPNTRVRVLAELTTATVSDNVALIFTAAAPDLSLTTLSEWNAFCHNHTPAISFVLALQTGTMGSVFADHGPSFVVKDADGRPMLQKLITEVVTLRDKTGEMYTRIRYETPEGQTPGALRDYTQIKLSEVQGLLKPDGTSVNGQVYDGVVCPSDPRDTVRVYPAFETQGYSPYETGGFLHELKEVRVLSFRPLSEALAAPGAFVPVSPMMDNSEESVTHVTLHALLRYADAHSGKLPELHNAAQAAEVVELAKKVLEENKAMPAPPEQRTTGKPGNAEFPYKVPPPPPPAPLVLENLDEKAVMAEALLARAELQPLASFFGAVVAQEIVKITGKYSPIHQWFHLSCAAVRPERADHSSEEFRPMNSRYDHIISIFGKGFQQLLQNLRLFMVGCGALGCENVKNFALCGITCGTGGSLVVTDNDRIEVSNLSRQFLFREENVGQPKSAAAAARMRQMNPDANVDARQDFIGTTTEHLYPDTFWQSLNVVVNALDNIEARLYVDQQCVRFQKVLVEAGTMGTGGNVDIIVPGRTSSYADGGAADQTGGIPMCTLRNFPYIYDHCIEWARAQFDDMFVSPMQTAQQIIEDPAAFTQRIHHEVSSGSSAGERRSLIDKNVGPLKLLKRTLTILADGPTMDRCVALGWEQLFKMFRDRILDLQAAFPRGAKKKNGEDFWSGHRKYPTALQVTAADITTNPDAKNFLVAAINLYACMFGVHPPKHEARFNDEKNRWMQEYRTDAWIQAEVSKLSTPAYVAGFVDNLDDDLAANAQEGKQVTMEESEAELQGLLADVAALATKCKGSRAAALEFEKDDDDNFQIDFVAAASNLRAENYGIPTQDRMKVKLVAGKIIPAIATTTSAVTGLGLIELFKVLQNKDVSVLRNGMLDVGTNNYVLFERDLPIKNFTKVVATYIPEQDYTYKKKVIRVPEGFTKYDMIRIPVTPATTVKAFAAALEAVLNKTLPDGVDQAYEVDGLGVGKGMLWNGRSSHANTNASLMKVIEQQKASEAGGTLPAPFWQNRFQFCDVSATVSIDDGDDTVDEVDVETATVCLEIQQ

[3] = target: Sialic acid-binding Ig-like lectin 9 (Homo sapiens) (UniProt Q9Y336); assay: Hs-Siglec9 ALPHAscreen SOP 20170721; details: 10 µM
Sialic acid-binding Ig-like lectin 9 (Homo sapiens), sequence (Q9Y336 whole entry): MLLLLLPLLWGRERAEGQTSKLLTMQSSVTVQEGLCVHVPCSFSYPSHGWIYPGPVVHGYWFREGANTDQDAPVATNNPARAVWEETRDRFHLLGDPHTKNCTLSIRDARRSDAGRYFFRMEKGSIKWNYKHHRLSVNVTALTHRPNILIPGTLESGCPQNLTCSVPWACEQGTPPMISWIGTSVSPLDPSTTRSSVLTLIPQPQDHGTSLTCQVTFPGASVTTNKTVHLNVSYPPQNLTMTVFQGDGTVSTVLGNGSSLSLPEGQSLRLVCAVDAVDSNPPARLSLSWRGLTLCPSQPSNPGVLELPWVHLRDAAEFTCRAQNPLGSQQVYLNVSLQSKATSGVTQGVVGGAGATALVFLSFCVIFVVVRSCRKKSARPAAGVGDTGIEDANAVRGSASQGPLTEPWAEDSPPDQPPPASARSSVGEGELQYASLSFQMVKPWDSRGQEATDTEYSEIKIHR

[4] = tested on: Trypanosoma cruzi; assay: Trypanosoma cruzi phosphomannomutase and mannose-1-phosphate guanylyltransferase assay; assay type: functional; details: 10 µM
[5] = target: T2, Arginase-2, mitochondrial (Homo sapiens) (UniProt P78540); assay: in vitro enzyme assay to detect the production of urea directly proportional to the activity of Arginase II; assay type: functional; details: 33.3 µM; also: in the data most compounds retested in dose-response had high values
T2 sequence (whole entry): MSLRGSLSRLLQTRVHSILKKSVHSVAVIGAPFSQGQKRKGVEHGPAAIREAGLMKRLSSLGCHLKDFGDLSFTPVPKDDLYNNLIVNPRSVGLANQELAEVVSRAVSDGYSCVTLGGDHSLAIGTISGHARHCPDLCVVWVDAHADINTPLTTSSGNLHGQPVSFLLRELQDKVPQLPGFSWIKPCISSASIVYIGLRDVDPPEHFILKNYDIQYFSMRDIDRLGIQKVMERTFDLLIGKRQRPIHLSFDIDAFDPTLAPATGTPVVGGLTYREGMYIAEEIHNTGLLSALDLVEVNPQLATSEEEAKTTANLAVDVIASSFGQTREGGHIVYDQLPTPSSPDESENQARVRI

[6] = target: T3, Proteasome subunit beta (Trypanosoma cruzi) (UniProt O96673); assay: Trypanosoma cruzi proteasome chymotrypsin-like activity (TcProtChymo) assay.; also: in the data most compounds retested in dose-response had high values; assay type: functional; details: 9.37 µM
T3 sequence (whole entry): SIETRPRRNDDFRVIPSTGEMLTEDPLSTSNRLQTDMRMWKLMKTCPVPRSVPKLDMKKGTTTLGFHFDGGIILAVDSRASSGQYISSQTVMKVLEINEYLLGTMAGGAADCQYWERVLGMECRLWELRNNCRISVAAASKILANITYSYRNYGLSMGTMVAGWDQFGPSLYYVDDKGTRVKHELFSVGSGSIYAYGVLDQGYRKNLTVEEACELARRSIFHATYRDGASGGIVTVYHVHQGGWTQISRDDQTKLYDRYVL

[7] = species: Homo sapiens; assay: To identify inhibition of the IFN signalling (Jak-Stat) pathway via expression of an eGFP reporter gene under the control of an IFN-stimulated response element (ISRE) containing MxA promoter.; assay type: functional; details: 30 µM
[8] = target: T4, Tyrosyl-tRNA synthetase, putative (Trypanosoma cruzi (strain CL Brener)) (UniProt Q4DSP6); assay: Trypanosoma cruzi tyrosyl tRNA synthetase (TcYRS) _High Tyrosine SOP; assay type: functional; details: 30 µM; also: in the data most compounds retested in dose-response had high values
T4 sequence (whole entry): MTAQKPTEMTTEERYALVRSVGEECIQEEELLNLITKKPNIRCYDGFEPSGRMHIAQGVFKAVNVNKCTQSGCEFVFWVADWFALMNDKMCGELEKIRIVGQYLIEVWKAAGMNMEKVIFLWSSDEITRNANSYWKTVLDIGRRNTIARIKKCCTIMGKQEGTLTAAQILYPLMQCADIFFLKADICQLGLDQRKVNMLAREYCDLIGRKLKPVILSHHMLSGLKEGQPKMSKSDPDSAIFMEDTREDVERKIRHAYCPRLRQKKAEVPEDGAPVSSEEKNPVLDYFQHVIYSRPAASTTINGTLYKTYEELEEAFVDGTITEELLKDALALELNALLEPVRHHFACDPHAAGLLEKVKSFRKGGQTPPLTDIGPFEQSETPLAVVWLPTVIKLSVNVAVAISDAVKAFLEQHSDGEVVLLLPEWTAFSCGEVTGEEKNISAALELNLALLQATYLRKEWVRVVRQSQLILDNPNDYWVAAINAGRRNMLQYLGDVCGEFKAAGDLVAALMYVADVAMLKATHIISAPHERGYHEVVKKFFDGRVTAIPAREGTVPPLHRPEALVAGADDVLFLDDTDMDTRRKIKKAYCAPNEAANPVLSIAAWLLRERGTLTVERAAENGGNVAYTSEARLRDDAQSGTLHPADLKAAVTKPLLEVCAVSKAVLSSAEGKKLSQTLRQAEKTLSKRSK

[9] = target: T4, Tyrosyl-tRNA synthetase, putative (Trypanosoma cruzi (strain CL Brener)); assay: Trypanosoma cruzi tyrosyl tRNA synthetase (TcYRS) SOP; assay type: functional; details: 30 µM
[10] = target: Chromo domain-containing protein 1 (Saccharomyces cerevisiae (strain ATCC 204508 / S288c) (Baker's yeast)) (UniProt P32657); assay: ScCHD-1 Enzyme Inhibition Assay; assay type: functional; details: 30 µM; also: in the data most compounds retested in dose-response had high values
Chromo domain-containing protein 1 (Saccharomyces cerevisiae (strain ATCC 204508 / S288c) (Baker's yeast)), sequence (P32657 whole entry, the tested form may be a part): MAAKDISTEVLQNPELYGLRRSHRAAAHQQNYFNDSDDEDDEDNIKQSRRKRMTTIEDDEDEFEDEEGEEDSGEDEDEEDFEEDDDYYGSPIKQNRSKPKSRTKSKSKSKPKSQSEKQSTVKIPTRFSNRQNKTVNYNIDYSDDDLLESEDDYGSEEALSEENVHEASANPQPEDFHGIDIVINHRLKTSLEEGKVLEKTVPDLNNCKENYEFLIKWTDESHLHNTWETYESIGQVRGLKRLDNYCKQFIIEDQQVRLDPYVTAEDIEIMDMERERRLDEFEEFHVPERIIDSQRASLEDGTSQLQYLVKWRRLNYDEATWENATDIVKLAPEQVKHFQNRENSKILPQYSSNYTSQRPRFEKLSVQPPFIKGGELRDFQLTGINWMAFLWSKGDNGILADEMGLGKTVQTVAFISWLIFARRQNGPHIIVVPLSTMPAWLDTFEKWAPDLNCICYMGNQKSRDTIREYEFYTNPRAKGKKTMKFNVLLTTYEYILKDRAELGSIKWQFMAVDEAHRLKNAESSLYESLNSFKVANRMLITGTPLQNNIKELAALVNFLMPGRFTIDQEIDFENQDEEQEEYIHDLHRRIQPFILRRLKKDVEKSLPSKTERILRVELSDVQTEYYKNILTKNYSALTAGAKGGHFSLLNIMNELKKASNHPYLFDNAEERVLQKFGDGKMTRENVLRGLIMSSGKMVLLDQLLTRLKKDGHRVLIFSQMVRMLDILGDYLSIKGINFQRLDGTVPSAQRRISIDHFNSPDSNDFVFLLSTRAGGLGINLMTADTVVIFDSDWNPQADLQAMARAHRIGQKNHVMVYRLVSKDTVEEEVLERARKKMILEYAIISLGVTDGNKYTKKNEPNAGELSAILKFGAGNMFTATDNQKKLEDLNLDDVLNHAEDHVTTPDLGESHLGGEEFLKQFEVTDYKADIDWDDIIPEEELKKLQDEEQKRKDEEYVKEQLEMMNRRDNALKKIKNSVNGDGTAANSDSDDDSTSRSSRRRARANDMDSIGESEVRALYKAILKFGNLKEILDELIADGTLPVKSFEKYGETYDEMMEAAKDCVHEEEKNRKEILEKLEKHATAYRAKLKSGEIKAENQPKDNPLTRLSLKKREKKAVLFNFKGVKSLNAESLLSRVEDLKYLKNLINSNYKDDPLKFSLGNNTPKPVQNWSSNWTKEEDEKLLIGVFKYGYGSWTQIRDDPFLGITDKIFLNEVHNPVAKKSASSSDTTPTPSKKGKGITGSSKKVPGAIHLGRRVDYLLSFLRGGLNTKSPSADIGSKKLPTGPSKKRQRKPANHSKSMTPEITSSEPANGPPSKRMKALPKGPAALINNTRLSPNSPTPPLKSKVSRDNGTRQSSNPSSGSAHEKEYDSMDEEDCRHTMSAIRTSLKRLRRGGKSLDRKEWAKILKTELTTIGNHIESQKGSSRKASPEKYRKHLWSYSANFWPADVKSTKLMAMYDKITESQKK

[11] = target: AMP-activated protein kinase, AMPK (Homo sapiens) (UniProt P54646+O43741+P54619+Q9UGJ0+Q9Y478+Q13131+Q9UGI9); assay: AMP-dependent Kinase enzyme assay. An in vitro enzyme assay that detects ADP turnover that is directly proportional to AMPK activity. This uses naive AMPK that is activated during the assay with MK-8722; assay type: functional; details: 30 µM

Protein translocase subunit SecA (Escherichia coli (strain K12)), sequence (P10408 whole entry): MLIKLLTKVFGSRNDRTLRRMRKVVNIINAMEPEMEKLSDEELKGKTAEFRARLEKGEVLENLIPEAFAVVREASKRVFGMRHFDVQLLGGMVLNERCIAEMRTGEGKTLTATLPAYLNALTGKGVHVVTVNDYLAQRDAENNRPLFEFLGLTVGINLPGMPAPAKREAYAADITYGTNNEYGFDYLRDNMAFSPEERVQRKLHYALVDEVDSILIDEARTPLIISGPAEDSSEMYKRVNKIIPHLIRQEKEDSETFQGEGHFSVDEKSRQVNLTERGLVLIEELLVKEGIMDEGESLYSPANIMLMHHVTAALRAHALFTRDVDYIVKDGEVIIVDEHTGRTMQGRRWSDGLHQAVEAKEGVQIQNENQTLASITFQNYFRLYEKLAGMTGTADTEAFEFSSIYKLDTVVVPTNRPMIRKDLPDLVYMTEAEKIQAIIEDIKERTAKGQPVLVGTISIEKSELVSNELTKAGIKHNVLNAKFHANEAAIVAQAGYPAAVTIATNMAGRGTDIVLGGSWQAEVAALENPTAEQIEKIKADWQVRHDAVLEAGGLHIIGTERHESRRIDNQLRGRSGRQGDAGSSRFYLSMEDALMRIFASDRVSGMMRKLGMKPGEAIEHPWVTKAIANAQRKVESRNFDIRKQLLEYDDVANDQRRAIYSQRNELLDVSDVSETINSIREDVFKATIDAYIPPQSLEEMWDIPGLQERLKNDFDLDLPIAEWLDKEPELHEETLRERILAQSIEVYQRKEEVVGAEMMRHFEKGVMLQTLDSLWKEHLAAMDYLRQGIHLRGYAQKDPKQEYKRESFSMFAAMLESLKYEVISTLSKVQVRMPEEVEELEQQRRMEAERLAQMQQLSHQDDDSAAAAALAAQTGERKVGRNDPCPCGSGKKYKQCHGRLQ

SMILES | Percent Effect [1] | Percent Effect [2] | Percent Effect [3] | Percent Effect [4] | Percent Effect [5] | Percent Effect [6] | Percent Effect [7] | Percent Effect [8] | Percent Effect [9] | Percent Effect [10] | Percent Effect [11]
Cc1occc1C(=O)N1CC[C@@H](N2CCOCC2)[C@@H]1Cc1ccccc1 | -6.37% | 11.7% | 1.96% | 0.876% | -2.83% | 7.33% | 0.411% | 8.95% | 15.4% | -4.72% | –
COc1cc(C)nc(N2CCN(C(=O)CN(C)C3CC3)CC2)n1 | -5.5% | 7.69% | -4.33% | -3.1% | -1.23% | 2.99% | 28.9% | -1.44% | 8.43% | 0.147% | –
c1csc(-c2nc(CN3CCn4c(nnc4C4CC4)C3)co2)c1 | -2.65% | 5.33% | 1.96% | -3.41% | 2.66% | 9.58% | 7.72% | 6.84% | 5.13% | -5.6% | –
O=C(NCC(=O)N1CCCCC1)c1ccoc1 | 2.38% | 13% | 0.0749% | -7.46% | 2.25% | 17.2% | 18.2% | 4.9% | 18.8% | -8.97% | –
Cc1cccnc1CNCC1(O)CCCN(Cc2ccc(F)cc2)C1=O (stereo not given) | -5.67% | 8.11% | 19.1% | 9.41% | 29.7% | -0.514% | 5.17% | 15.4% | 29.3% | -3.8% | –
Cn1cc(NC(=O)N2CCC(c3ccccc3)CC2)ccc1=O | -1.84% | 51.3% | 4.28% | 8.92% | 9.43% | 2.3% | 23% | 0.478% | 6.02% | 1.81% | –
CCc1sc(-c2nnc(CNCCn3cc(C)cn3)o2)cc1C | -2.72% | 5.2% | 8.91% | -6.34% | 4.71% | 1.93% | 10.2% | 4.9% | 7.06% | -8.57% | –
Cc1cnn(CC2CN(CC(=O)N(C)c3nccs3)CCO2)c1 (stereo not given) | -4.67% | 8% | 4.67% | 0.201% | -2.66% | 9.75% | 13.5% | 4.74% | 10.3% | -8.81% | –
CN(C)C(CNC(=O)CCNC(=O)OCC(F)(F)F)c1ccsc1 (stereo not given) | – | – | – | – | – | – | – | – | – | – | 3.22%
c1cnc(OCc2nnc3n2CCN(CC2CC2)C3)nc1 | -6.05% | 1.3% | 5.56% | 2.04% | -5.67% | 2.91% | -10.7% | 3.68% | 7.69% | 2.01% | –
CN(Cc1noc(C2CC2)n1)C1CCN(Cc2ccncc2)C1 (stereo not given) | -0.687% | 20.5% | -22.8% | 6.1% | 7.38% | 14.4% | 12% | 1.44% | 22.9% | -9.5% | –
CCC(O)CN1CCN(C(=O)c2sccc2OC)CC1 (stereo not given) | 0.313% | 7.79% | 10.4% | 2.24% | -3.89% | 0.526% | 16.7% | 3.92% | 16.5% | -3.7% | –
Cc1cnn(C2CCCN(C(=O)c3sccc3-n3cnnn3)C2)c1 (stereo not given) | -2% | 7.69% | -3.12% | -5.54% | 2.46% | 7.93% | 33.8% | 5.26% | 10.8% | 3.04% | –
Cc1nccc(C2(C)CCCNC2)n1 (stereo not given) | – | – | – | – | – | – | – | – | – | – | 13.7%
CN(C)c1ccc(NC(=O)NCc2ccccn2)cn1 | -1.7% | 20.8% | -3.66% | -3.92% | -0.205% | 11.9% | -8.9% | 5.88% | 18.8% | -9.39% | –
CCN1CCN(C(=O)NCCOc2ccc3c(c2)OCO3)CC1 | -3.49% | 20.8% | 7.69% | -3.92% | 1.84% | 12.6% | -5.27% | 2.94% | 16.5% | -6.7% | –
Cc1cc(C)n(C2CN(CCC(=O)NCCc3ccccc3)C2)n1 | – | – | – | – | – | – | – | – | – | – | 2.98%
NCc1cn(-c2ccccc2C(=O)NCc2cccc(Cl)c2)cn1 | 0.846% | 9.33% | -1.67% | -7.3% | 1.33% | 6.4% | -3.19% | 3.17% | 12.5% | -24.5% | –
O=C1N(CC2CC2)CCC12CCN(c1ncccn1)CC2 | 2.77% | 16.9% | -4.8% | -3% | 2.74% | 16.7% | 12.4% | 6.76% | 10% | -10.6% | –
CCn1nc2c(cc1=O)CN(Cc1nc(-c3ccsc3)no1)CC2 | -2.79% | 0% | 3.78% | -0.282% | 6.56% | 4.18% | 27.8% | 4.31% | 6.02% | -6.49% | –
CNC(=O)COc1ccccc1CNC1CCc2ncnn2C1 (stereo not given) | -1.08% | 2.56% | -25.1% | 6.67% | -1.23% | 18.7% | 13.3% | 6.22% | 20.5% | 44.8% | –
COc1ccc(CN2CCC[C@@H]3CN(C(=O)c4ccco4)C[C@@H]32)cc1 | -4.96% | 11.7% | -12.3% | -3.6% | -4.05% | 17.6% | 3.21% | 3.68% | 10.3% | 0.299% | –
CCN1CCN(C(=O)C2CCOC2)c2ccccc21 (stereo not given) | – | – | – | – | – | – | – | – | – | – | -4.37%
CC(NCc1cccc(COC2CCCC2)c1)c1cnn(C)c1 (stereo not given) | – | – | – | – | – | – | – | – | – | – | 3.6%
CC(C)(C)C(O)CN1CCN(C(=O)c2cccc3ncccc23)CC1 (stereo not given) | -3.23% | 12.8% | -15.5% | -7.23% | -0.41% | 8.11% | -0.457% | 3.35% | 10.8% | -6.72% | –
Cc1ccc(-c2nc(CCNC(=O)NC3CCN(C)CC3)co2)cc1 | -4.38% | 8% | -2.04% | 1.81% | -4.88% | 12.3% | 9.37% | 3.68% | 5.13% | -12.9% | –
CN(C)CC(=O)N1CCC2(CC1)COC(COc1ccccn1)C2 (stereo not given) | -4.97% | 6.49% | -5.49% | 2.82% | -4.86% | 12.3% | -11.4% | 5.79% | 12.8% | -0.892% | –
